Laboratory results published in the supplement of paper PMC11732987, “Enantioselective OTUD7B fragment discovery through chemoproteomics screening and high-throughput optimisation” (Communications Chemistry, 2025).
Unmarked numbers belong to inactive results.

Columns and labels:
Test in all cases: log2 ratio of Biotin-Ahx-Ub-VS probe labelling (compound/DMSO); higher = less target engagement, active = hit call of the paper (q ≤ 0.05, log2 ratio ≤ -1)
Conditions in all cases: treatment time: 3 h
[1] = compound: CN(Cc1cccc(Br)c1)C(=O)CCl
Method in brief: (§1)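 Compound at 50 or 200 µM, or DMSO, was applied for 3 h in triplicate to HEK293T lysate (495 µg per sample, Tris/CHAPS/IGEPAL buffer with protease inhibitors), after which Biotin-Ahx-Ub-VS was added at 0.5 µM final for 1 h. The labelled DUBs were pulled down with NeutrAvidin, digested with LysC and trypsin, and run by diaPASEF LC-MS/MS. Ratios are averaged base-two logs of compound over DMSO from median-normalised label-free quantities by unpaired t-test, counting only proteins with at least 2 unique peptides.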

[2] = compound: CN(Cc1cccc(OCc2ccccc2C)c1)C(=O)CCl
Method in brief: as §1

[3] = compound: CN(Cc1ccccc1)C(=O)CCl
Method in brief: as §1

[4] = compound: COc1ccc(CN(C)C(=O)CCl)cc1
Method in brief: as §1

[5] = compound: COc1cccc(CN(CCCc2ccccc2)C(=O)CCl)c1
Method in brief: as §1

[6] = compound: ClCC(=O)N1CCc2cc(Cl)c(Cl)cc2C1
Method in brief: as §1

[7] = compound: ClCC(=O)N1CCc2nc(ncc2C1)-c1ccccc1
Method in brief: as §1

[8] = compound: ClCC(=O)N1CCc2nocc2C1
Method in brief: as §1

[9] = compound: ClCC(=O)N1CCc2scc(Br)c2C1
Method in brief: as §1

[10] = compound: ClCC(=O)NC(C1CCCC1)c1cccs1
Method in brief: as §1

UniProt Q8TE49, sequence (Q8TE49 whole entry): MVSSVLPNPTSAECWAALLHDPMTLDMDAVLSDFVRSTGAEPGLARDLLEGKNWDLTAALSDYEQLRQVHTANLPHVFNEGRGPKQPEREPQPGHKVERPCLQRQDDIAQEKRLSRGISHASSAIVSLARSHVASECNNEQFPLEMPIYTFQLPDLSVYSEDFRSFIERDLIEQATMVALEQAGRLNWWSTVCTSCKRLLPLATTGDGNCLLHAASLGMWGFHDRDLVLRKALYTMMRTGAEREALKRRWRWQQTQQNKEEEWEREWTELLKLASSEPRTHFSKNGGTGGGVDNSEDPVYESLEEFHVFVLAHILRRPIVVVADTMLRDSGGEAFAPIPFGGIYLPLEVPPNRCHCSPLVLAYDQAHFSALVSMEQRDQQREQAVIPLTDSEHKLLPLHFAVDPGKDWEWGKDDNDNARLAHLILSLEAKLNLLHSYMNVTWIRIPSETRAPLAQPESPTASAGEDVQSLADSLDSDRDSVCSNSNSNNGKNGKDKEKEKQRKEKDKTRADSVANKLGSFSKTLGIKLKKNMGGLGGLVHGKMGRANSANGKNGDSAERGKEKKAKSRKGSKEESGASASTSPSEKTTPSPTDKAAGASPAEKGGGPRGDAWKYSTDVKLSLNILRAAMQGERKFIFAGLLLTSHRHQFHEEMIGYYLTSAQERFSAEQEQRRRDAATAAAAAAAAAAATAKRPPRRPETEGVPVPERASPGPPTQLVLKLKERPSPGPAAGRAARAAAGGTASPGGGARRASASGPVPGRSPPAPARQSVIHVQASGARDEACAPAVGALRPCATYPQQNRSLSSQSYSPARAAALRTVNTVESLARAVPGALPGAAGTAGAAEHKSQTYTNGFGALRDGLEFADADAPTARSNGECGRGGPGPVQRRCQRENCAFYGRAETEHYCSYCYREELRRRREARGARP
UniProt Q96RU2, sequence (Q96RU2 whole entry): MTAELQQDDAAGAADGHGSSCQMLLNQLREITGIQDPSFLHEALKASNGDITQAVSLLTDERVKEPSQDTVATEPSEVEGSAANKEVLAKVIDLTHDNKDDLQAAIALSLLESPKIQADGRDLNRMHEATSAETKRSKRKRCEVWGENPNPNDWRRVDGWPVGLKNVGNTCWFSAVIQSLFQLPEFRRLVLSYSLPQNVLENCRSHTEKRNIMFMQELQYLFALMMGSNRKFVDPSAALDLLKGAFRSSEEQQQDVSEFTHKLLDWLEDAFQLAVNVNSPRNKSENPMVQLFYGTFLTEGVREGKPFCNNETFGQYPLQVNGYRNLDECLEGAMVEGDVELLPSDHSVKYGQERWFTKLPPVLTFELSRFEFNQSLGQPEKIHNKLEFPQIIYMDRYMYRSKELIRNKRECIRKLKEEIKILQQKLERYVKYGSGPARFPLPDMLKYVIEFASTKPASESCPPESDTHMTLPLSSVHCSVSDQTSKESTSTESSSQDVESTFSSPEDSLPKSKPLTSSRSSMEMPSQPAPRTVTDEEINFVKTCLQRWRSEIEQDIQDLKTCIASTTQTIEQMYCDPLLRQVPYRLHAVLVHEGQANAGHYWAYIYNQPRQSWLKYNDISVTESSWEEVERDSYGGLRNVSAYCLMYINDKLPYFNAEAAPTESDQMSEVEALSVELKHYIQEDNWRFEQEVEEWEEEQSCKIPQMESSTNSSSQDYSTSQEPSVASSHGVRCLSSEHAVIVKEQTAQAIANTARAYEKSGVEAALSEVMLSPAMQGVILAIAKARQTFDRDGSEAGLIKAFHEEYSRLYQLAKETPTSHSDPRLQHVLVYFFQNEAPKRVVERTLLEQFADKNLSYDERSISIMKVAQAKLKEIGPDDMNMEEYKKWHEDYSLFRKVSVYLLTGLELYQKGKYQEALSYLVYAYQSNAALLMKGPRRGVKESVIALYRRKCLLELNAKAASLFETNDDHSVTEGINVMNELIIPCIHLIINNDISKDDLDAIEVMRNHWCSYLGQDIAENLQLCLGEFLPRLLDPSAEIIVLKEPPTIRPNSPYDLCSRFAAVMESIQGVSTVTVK
UniProt Q8N6M0, sequence (Q8N6M0 whole entry): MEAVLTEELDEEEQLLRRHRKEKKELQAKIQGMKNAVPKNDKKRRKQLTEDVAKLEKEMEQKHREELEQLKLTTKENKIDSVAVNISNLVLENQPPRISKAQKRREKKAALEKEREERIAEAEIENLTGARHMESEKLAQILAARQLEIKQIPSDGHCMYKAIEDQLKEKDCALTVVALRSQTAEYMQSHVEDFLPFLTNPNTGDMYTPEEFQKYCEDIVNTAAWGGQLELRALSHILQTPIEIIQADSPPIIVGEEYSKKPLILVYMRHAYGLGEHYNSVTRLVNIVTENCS
UniProt Q93009, sequence (Q93009 whole entry, looked up): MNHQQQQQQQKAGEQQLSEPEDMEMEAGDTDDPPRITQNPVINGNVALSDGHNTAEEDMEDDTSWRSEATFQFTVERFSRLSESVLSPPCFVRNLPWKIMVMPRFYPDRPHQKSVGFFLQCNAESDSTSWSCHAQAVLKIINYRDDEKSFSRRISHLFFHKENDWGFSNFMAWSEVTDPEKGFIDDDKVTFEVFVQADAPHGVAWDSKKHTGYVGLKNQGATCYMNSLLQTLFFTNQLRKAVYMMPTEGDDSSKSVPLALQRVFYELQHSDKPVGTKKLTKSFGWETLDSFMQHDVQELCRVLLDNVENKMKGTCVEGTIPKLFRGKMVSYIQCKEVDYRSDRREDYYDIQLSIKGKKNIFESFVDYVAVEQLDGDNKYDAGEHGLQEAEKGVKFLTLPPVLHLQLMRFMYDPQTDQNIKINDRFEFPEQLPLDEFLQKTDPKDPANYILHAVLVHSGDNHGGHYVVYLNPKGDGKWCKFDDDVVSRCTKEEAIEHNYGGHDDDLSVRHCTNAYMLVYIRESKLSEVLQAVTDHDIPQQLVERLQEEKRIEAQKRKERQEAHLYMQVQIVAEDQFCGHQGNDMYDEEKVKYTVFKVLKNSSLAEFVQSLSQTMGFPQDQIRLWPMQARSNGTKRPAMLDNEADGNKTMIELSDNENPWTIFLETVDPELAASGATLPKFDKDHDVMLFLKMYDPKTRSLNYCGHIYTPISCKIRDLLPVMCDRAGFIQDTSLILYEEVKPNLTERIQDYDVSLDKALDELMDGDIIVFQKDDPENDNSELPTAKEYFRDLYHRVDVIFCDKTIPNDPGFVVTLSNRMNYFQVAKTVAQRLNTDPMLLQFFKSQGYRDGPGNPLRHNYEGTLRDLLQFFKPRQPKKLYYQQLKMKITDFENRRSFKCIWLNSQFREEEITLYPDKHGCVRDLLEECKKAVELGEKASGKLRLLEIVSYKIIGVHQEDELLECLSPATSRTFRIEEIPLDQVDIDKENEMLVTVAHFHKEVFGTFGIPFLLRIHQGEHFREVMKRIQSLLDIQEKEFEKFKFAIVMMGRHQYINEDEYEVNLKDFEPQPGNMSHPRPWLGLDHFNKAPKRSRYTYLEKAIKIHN
UniProt Q53GS9, sequence (Q53GS9 whole entry): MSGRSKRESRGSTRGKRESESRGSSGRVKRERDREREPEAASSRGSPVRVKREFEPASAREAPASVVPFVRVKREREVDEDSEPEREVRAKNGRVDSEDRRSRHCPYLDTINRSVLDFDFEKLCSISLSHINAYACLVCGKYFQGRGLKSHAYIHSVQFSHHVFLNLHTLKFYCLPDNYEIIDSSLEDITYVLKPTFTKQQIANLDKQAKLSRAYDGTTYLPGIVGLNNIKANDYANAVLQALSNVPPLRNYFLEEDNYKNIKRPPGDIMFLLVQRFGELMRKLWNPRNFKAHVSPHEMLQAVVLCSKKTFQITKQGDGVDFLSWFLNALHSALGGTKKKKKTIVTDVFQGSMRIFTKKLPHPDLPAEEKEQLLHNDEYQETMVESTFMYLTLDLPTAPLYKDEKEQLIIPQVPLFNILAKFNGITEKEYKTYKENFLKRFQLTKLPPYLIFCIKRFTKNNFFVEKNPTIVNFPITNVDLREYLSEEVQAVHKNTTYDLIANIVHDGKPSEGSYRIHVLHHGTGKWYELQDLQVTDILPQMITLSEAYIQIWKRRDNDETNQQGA
UniProt P54578, sequence (P54578 whole entry): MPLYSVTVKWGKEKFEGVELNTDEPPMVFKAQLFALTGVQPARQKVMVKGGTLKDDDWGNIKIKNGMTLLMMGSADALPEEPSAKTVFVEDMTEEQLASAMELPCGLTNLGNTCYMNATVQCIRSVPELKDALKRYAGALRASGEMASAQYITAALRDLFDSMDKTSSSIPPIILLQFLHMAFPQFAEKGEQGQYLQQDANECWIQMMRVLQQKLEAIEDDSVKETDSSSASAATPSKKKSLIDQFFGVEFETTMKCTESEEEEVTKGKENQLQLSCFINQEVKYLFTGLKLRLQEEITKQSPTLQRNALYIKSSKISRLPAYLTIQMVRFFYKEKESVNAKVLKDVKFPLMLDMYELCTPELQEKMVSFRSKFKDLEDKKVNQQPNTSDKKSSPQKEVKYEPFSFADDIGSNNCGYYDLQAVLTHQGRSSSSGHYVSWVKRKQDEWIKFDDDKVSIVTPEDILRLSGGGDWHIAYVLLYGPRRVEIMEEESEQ
UniProt Q9Y5K5, sequence (Q9Y5K5 whole entry): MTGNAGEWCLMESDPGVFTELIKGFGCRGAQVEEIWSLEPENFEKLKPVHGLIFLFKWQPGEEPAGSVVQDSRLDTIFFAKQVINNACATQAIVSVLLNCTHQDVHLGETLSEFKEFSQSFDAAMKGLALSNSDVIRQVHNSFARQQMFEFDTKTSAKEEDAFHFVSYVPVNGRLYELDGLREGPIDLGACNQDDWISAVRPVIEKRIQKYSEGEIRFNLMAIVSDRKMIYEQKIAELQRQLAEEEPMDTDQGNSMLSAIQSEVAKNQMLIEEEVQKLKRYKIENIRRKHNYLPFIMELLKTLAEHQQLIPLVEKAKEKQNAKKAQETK

Target | log2 ratio of Biotin-Ahx-Ub-VS probe labelling ([1]; compound concentration: 50uM) | log2 ratio of Biotin-Ahx-Ub-VS probe labelling ([1]; compound concentration: 200uM) | log2 ratio of Biotin-Ahx-Ub-VS probe labelling ([2]; compound concentration: 50uM) | log2 ratio of Biotin-Ahx-Ub-VS probe labelling ([2]; compound concentration: 200uM) | log2 ratio of Biotin-Ahx-Ub-VS probe labelling ([3]; compound concentration: 50uM) | log2 ratio of Biotin-Ahx-Ub-VS probe labelling ([3]; compound concentration: 200uM) | log2 ratio of Biotin-Ahx-Ub-VS probe labelling ([4]; compound concentration: 50uM) | log2 ratio of Biotin-Ahx-Ub-VS probe labelling ([4]; compound concentration: 200uM) | log2 ratio of Biotin-Ahx-Ub-VS probe labelling ([5]; compound concentration: 50uM) | log2 ratio of Biotin-Ahx-Ub-VS probe labelling ([5]; compound concentration: 200uM) | log2 ratio of Biotin-Ahx-Ub-VS probe labelling ([6]; compound concentration: 50uM) | log2 ratio of Biotin-Ahx-Ub-VS probe labelling ([6]; compound concentration: 200uM) | log2 ratio of Biotin-Ahx-Ub-VS probe labelling ([7]; compound concentration: 50uM) | log2 ratio of Biotin-Ahx-Ub-VS probe labelling ([7]; compound concentration: 200uM) | log2 ratio of Biotin-Ahx-Ub-VS probe labelling ([8]; compound concentration: 50uM) | log2 ratio of Biotin-Ahx-Ub-VS probe labelling ([8]; compound concentration: 200uM) | log2 ratio of Biotin-Ahx-Ub-VS probe labelling ([9]; compound concentration: 50uM) | log2 ratio of Biotin-Ahx-Ub-VS probe labelling ([9]; compound concentration: 200uM) | log2 ratio of Biotin-Ahx-Ub-VS probe labelling ([10]; compound concentration: 50uM) | log2 ratio of Biotin-Ahx-Ub-VS probe labelling ([10]; compound concentration: 200uM)
COPS5 (UniProt Q92905) | 0.118 | -0.11 | -0.375 | -0.104 | -0.103 | 0.0593 | 0.00458 | -0.13 | -0.0338 | -0.0977 | -0.307 | -0.222 | -0.406 | 0.395 | -0.35 | 0.152 | -0.23 | -0.704 | 0.21 | -0.0541
UniProt Q8TE49 | -0.52 | -0.96 | -0.844 | -1.04 | -0.139 | -0.82 | -0.245 | -0.895 | -0.508 | -0.562 | -0.0686 | -1.89 (active) | -0.422 | -1.52 (active) | -0.33 | -2.04 (active) | -0.0558 | -1.81 (active) | 0.0953 | -0.534
OTUD6B (UniProt Q8N6M0) | -0.133 | -0.53 | -0.59 | -0.817 | -0.257 | -0.515 | -0.181 | -0.334 | -0.28 | -0.784 | 0.0579 | -1.26 (active) | 0.00143 | -0.718 | -0.255 | -0.521 | -0.125 | -1.1 (active) | 0.0378 | -0.153
UCHL5 (UniProt Q9Y5K5) | -0.213 | -0.442 | -0.735 | -1.33 (active) | -0.356 | -0.432 | -0.288 | -0.317 | -0.37 | -1.17 (active) | -0.0548 | -1.36 (active) | 0.0333 | -0.459 | -0.287 | -0.349 | -0.0669 | -0.74 | -0.0991 | -0.214
USP16 (UniProt Q9Y5T5) | -0.307 | -1.27 (active) | -0.495 | -0.496 | -0.434 | -0.669 | -0.00981 | -0.105 | -0.312 | -0.936 | -0.694 | -0.189 | -0.0935 | -1.62 (active) | -0.0383 | -0.326 | -0.507 | 0.00388 | -0.325 | -0.246
USP39 (UniProt Q53GS9) | 0.105 | -0.535 | -0.137 | 0.0162 | -0.0746 | 0.0651 | 0.011 | -0.086 | 0.17 | 0.063 | 0.017 | -0.298 | 0.044 | 0.117 | -0.102 | -0.0827 | -0.0611 | -0.272 | 0.165 | 0.014
BAP1 (UniProt Q92560) | -0.773 | -2.12 (active) | -1.42 (active) | -3.08 (active) | -0.833 | -2.17 (active) | -0.731 | -1.9 (active) | -1.04 (active) | -3.18 (active) | -0.373 | -1.76 (active) | -0.341 | -1.91 (active) | -0.448 | -1.16 (active) | -0.426 | -1.68 (active) | -0.924 | -2.92 (active)
USP28 (UniProt Q96RU2) | -0.197 | -0.68 | -0.572 | -0.911 | -0.195 | -0.692 | -0.172 | -0.467 | -0.253 | -0.826 | -0.496 | -1.71 (active) | -0.15 | -0.716 | -0.192 | -0.624 | -0.468 | -1.28 (active) | -0.0425 | -0.313
ALG13 (UniProt Q9NP73) | 0.0661 | -0.148 | 0.469 | -0.522 | 0.171 | 0.0619 | 0.45 | 0.0354 | 0.162 | -0.285 | 0.247 | 0.454 | 0.157 | -0.117 | 0.493 | -0.0466 | 0.393 | 0.369 | -0.273 | 0.0789
USP19 (UniProt O94966) | -0.419 | -1.2 (active) | -1 (active) | -1.76 (active) | -0.372 | -0.827 | -0.301 | -0.572 | -0.64 | -1.37 (active) | -0.948 | -3.11 (active) | -0.512 | -2.01 (active) | -0.407 | -1.17 (active) | -0.747 | -2.35 (active) | -0.0897 | -0.299
USP24 (UniProt Q9UPU5) | -0.487 | -1.48 (active) | -0.993 | -2.02 (active) | -0.374 | -0.994 | -0.209 | -0.569 | -0.878 | -1.68 (active) | -0.754 | -2.35 (active) | -0.355 | -1.41 (active) | -0.201 | -0.568 | -1.1 (active) | -2.46 (active) | -0.0604 | -0.635
PRPF8 (UniProt Q6P2Q9) | -0.00418 | 0.0824 | -0.075 | 0.0126 | -0.0842 | 0.108 | 0.0375 | 0.065 | 0.00751 | 0.0603 | 0.0965 | 0.0914 | 0.046 | 0.0608 | -0.0702 | 0.00362 | -0.00317 | 0.0413 | 0.122 | -0.028
EIF3F (UniProt O00303) | -0.146 | -0.0144 | -0.201 | 0.0399 | 0.12 | 0.117 | -0.317 | -0.0894 | -0.0548 | -0.0324 | -0.117 | -0.406 | -0.18 | 0.268 | -0.16 | 0.0551 | -0.352 | -0.162 | 0.0245 | -0.0374
USP46 (UniProt P62068) | -0.406 | -0.773 | -0.515 | -0.89 | -0.252 | -1.01 (active) | -0.0785 | -0.634 | -0.32 | -1.33 (active) | -0.575 | -2.77 (active) | 0.0166 | -1.12 (active) | -0.22 | -0.641 | -0.291 | -1.43 (active) | 0.0547 | -0.255
USP14 (UniProt P54578) | -0.191 | -0.555 | -0.544 | -0.62 | -0.14 | 0.0709 | -0.127 | -0.0256 | -0.187 | -0.626 | -0.137 | -0.35 | 0.0498 | 0.0841 | -0.186 | -0.17 | -0.438 | -1 (active) | -0.115 | -0.1
USP7 (UniProt Q93009) | -0.88 | -1.84 (active) | -0.769 | -1.62 (active) | -0.517 | -1.2 (active) | -0.358 | -1.04 (active) | -0.387 | -1.22 (active) | -1.57 (active) | -2.52 (active) | -0.461 | -1.58 (active) | -0.316 | -0.618 | -0.698 | -2.08 (active) | 0.0363 | -0.1
